Assay outcomes deposited in PubChem by Broad Institute.
Rows were chosen to be rich in hits. Some 4% of all compounds tested hit in one or more screens of this group.
Wnt bcat act: Wnt/beta-catenin pathway activators, primary screen, cell-based, plate reader, single point; Wnt/beta-catenin reporter cell assay, activator; activation, % at 9.35 µM; hit rate 1.2% among 300,000; in the data active = activation above about 30%, passing the limit was not always enough; inconclusive = no clear call, values can overlap the other calls;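 note: 0% = neutral control wells and 100% = positive control wells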
MITF TRPM1 HTS: activators of MITF-driven TRPM1 promoter reporter, primary screen, cell-based, SK-MEL-5, luciferase, single point; SK-MEL-5 TRPM1-promoter luciferase, 24 h; % of positive control, neutral wells = 0; activation, % at 12.5 µM; hit rate 0.75% among 300,000; AID 588334, 2011;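 active = mean activation of at least 80% with every replicate also reaching 80%; inconclusive = mean reaches 80% but some replicate falls short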;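 note: 0% = neutral control wells and 100% = parthenolide positive control wells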
LMP1 NFkB inh: EBV LMP1-driven NF-kappaB luciferase reporter inhibitors, primary screen, cell-based, luminescence, single point | LMP1-induced NF-kappaB luciferase reporter cells | inhibition, % at 12.5 µM | hit rate 0.69% among 350,000 | AID 504558, 2011; in the data active = inhibition above about 41%; inconclusive = no clear call, values can overlap the other calls;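 note: 0% = neutral control wells and 100% = reference inhibitor control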
MITF TRPM1 inh: inhibitors of MITF-dependent TRPM1 promoter reporter, primary screen, cell-based, SK-MEL-5, single point, luciferase; SK-MEL-5 TRPM1 promoter luciferase, 24 h; inhibition, % at 12.5 µM; hit rate 0.83% among 330,000; AID 488899, 2010;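 active = mean inhibition across replicates of 60% or more, whatever share of single replicates reaches that level; inconclusive = some that reach 60%, reason not given; inactive = mean inhibition across replicates below 60%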
esBAF inh: Bmi1 luciferase reporter increase in mESCs, primary screen, esBAF inhibitor project, mouse ES cells, Bmi1 luciferase knock-in, single point. 24 h; 100% = twice the neutral-well signal. reporter increase, % at 12.5 µM. hit rate 2% among 350,000. AID 602393, 2012; in the data active = activation above about 40%; inconclusive = no clear call, values can overlap the other calls;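 note: 0% = median of the plate's neutral control wells and 100% = double that signal; a rise in the Bmi1 reporter signal indicates esBAF inhibition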
Statin myotox sup: suppressors of statin myotoxicity in C2C12 myotubes, primary screen, cell-based, single point, plate reader; hit rate 0.78% among 330,000; C2C12 myotubes + simvastatin, ATP luminescence, 48 h; scaled: DMSO 0, geranylgeraniol control 100; rescue of ATP level, % at 7.49 µM; AID 602340, 2012;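 active = mean ATP rescue above about 67%, or every replicate alone reaching that limit, limit read from the data, passing the limit was not always enough; inconclusive = no clear call, values can overlap the other calls; inactive = mean under the limit and some replicate under it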;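 note: myotubes were challenged with 10 µM simvastatin during compound exposure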
Numbers without * were called inactive; ? = inconclusive; nt = no result shown.

SMILES	Wnt bcat act	MITF TRPM1 HTS	LMP1 NFkB inh	MITF TRPM1 inh	esBAF inh	Statin myotox sup
Cn1c(=O)oc2cc(S(=O)(=O)Nc3ccc4c(c3)OCO4)ccc21	2.1	-3.1	5.0	4.4	45.3*	-5.1
COC(=O)c1c(-c2ccc(OC)cc2)sc2ccc(OC)cc12	41.8*	66.5	-29.2	-55.2	45.9*	0.3
CN(CC(=O)Nc1cccc(F)c1)C(=O)CCCNC(=O)c1ccc(Cl)cc1	19.8	56.9	-18.8	-54.9	53.8*	1.3
O=C(Nc1ccc(F)c(Cl)c1)c1ccccc1	?	71.8	-8.5	-66.8	70.0*	-1.6
Cc1ccc(NC(=O)c2cc(-c3ccc4c(c3)OCO4)on2)cc1C	3.0	29.4	-4.7	-25.4	6.2	2.9
CC(C)c1ccc(/C=N/NC(=O)CC(=O)NC2CCCCC2)cc1	-2.7	-17.2	0.7	18.0	-0.7	-11.3
Cc1ccc2nc(-c3ccc(NC(=O)CSCC(=O)O)cc3)sc2c1	71.8*	103.0*	-30.8	-103.6	26.2	-3.1
Cc1ccc2c(c1)N(CC(=O)N1CCCC1)C(=O)c1cccnc1O2	-0.1	0.4	61.1*	-0.5	2.8	-11.3
CC(CC(=O)Nc1ncc([N+](=O)[O-])s1)c1ccccc1 (stereo unspecified)	18.6	23.3	-13.5	-18.5	13.0	-18.2
COc1cc(C(=O)Nc2cccc(-n3cnnn3)c2)cc(OC)c1OC	-2.7	-0.6	8.1	1.7	1.9	-9.7
CCOC(=O)/C=C(\C)Sc1cc(O)c2ccccc2c1O	3.4	-82.3	-0.8	82.9*	1.0	-57.7
C[C@@H]1CN([C@H](C)CO)C(=O)Cc2cc(NC(=O)CCCCCC(=O)Nc3ccccc3N)ccc2O[C@H]1CN(C)CC1CCCCC1	nt	nt	nt	nt	-14.0	88.5*
COc1ccc(-c2csc(NC(=O)CSc3nc(C)cs3)n2)cc1	nt	nt	-7.5	-22.7	27.9	-1.9
COc1ccc(S(=O)(=O)N(CC(C)C)CC(C)C)c2cccnc12	1.0	-0.2	3.6	1.4	3.8	154.2*
Fc1ccc(-c2csc(N3CCSCC3)n2)cc1	4.5	51.3	-40.2	-48.7	46.3*	0.5
CCCn1c(SCC(=O)Nc2ccc(Cl)cc2)n[nH]c1=O	-1.9	-4.2	-0.8	3.9	nt	nt
CC1=C/C(=N\NC(=S)Nc2cccnc2)CC(C)(C)C1	-3.5	-62.6	9.5	62.4*	0.7	8.4
CCOc1cc(/C=N/O)ccc1OCC(=O)Nc1cccc(C)c1	2.8	10.4	-5.5	-11.2	nt	nt
CCN1/C(=C/c2ccc3cc(C)ccc3[n+]2CC)Sc2cc(C)c(C)cc21	-9.0	-69.7	10.6	69.0*	-74.8	-80.1
O=C1CN(C(=O)c2ccc(F)c(S(=O)(=O)N3CCOCC3)c2)c2ccccc2N1	-2.2	3.5	46.1*	-3.1	nt	nt
C=CCN1C(=O)c2cccc3c(N4CCCCC4)ccc(c23)C1=O	-2.7	45.2	-14.9	-63.9	nt	nt
CCCCCCCOC(=O)C[N+](C)(C)CCOC1CC2CCC1(C)C2(C)C (stereo unspecified)	-7.2	-93.7	10.7	93.8*	nt	nt
CCOC(=O)CSc1nc2cc3c(cc2cc1C#N)OCO3	nt	90.5*	-16.4	-89.9	nt	nt
O=C(c1cc(COc2c(F)cccc2F)on1)N1CCC(c2ccccc2Cl)C1 (stereo unspecified)	-6.8	49.8	1.9	-44.4	45.0*	-1.0
O=C1Nc2cc(C(=O)NCCCN3CCCC3)ccc2S/C1=C/c1ccccc1F	0.6	-34.9	-12.1	35.8	3.1	7.0
SMILES	Wnt bcat act	MITF TRPM1 HTS	LMP1 NFkB inh	MITF TRPM1 inh	esBAF inh	Statin myotox sup
Cc1ccc(NC(=O)CSc2nc3ccccc3c(=O)n2CCCC(=O)N2CCCC2)cc1	nt	nt	1.1	23.1	-5.3	2.1
COc1ccc(C(C(=O)NC(C)(C)C)N(Cc2cccnc2)C(=O)CCC(=O)Nc2cc(C)on2)cc1 (stereo unspecified)	-2.5	-6.5	-0.6	7.6	0.4	4.5
COc1cccc(N2C(=O)c3cccnc3C2O)c1 (stereo unspecified)	-1.8	-5.5	-6.7	5.5	-2.2	-7.5
COc1cc(NC(=O)c2c(OC)cccc2OC)ccc1NC(=O)c1cc2ccccc2o1	1.6	93.0*	-40.5	-92.0	?	-8.6
CCCCCn1c(N2CCCC2)nc2c1c(=O)n(C)c(=O)n2C	-0.7	nt	6.5	3.0	1.3	1.5
Cc1ccc(NC2=C(NC(=O)c3ccccc3)C(=O)c3ccccc3C2=O)cc1Cl	3.2	-65.6	-7.9	66.5*	nt	nt
O=C(c1ccc([N+](=O)[O-])o1)N1CCN(Cc2ccccc2)CC1	-1.2	nt	-1.1	14.8	4.7	12.6
C[C@@H]1CN([C@@H](C)CO)C(=O)c2cccc(NS(=O)(=O)c3ccc(Cl)cc3)c2O[C@@H]1CN(C)C(=O)Nc1cccc2ccccc12	nt	nt	nt	nt	1.7	nt
CC(=O)Nc1ccc(NC(=O)CN(c2ccccc2Cl)S(C)(=O)=O)cc1	40.0*	4.6	0.4	-6.5	-2.2	-2.7
CC1=C(C(=O)OC2CCCC2)C(c2ccc(C)o2)C2=C(CC(c3cccs3)CC2=O)N1 (stereo unspecified)	-9.5	-21.4	-5.6	19.9	-8.8	101.6*
CN1CCN(C(=O)C2=C[C@@H](c3csc4ccccc34)C[C@@H](OCc3ccc(CO)cc3)O2)CC1	-0.9	7.5	1.7	-5.3	-3.4	6.7
CCCCC(=O)NC(c1ccc(N(CC)CC)cc1)c1ccc2cccnc2c1O (stereo unspecified)	-3.3	nt	81.9*	58.4	-22.6	4.0
CCOC(=O)Cc1nnc(NC(=O)COc2ccc(OC)cc2)s1	-3.8	-1.4	4.0	0.2	-1.7	129.6*
Cc1ccc(CSCCNC(=O)c2ccc(N(C)S(=O)(=O)c3ccccc3)cc2)cc1	nt	6.2	8.1	-6.1	-2.9	0.7
COc1c(C)cc(C(=O)C2CCCN(C(=O)CCCn3cncn3)C2)cc1C (stereo unspecified)	-2.4	-5.3	-4.5	10.0	nt	nt
COc1ccc(NC(=O)N(C)C[C@@H]2OCc3ccccc3-c3ccccc3C(=O)N([C@H](C)CO)C[C@H]2C)c(OC)c1	nt	nt	nt	nt	-1.0	nt
N#Cc1cc2cc3c(cc2nc1SCC(=O)N1CCOCC1)OCO3	?	nt	1.4	-89.5	51.7*	-3.4
COc1ccc(C(=O)N2CCN(c3ccccn3)CC2)cc1	nt	nt	-4.5	5.5	-3.4	-6.0
COc1cc(C(=O)Nc2ccc(NC(=O)C3CC3)nc2)cc(OC)c1OC	60.6*	1.6	7.2	1.3	-5.1	-17.0
COC(=O)CNC(=O)COC(=O)/C=C/c1cccs1	10.5	-12.0	-9.1	10.4	-0.7	5.1
Cc1cccc(C(C)C)c1NC(=O)c1cc2ccccc2o1	2.6	-0.9	-1.9	-2.6	4.0	-8.0
COc1cccc(C(=O)Nc2ccc3c(c2)C(=O)N(C)[C@@H]2CC[C@H](CC(=O)N[C@H](C)c4ccccc4)O[C@@H]2CO3)c1	nt	nt	nt	nt	-2.0	19.2
